# Measured values from the supplement of paper PMC10849652.
# Of roughly 8,800 targets only a part is listed; those with a hit were picked by preference. About 0.5% of all pairs of compound and target were hits. A number with no mark means an inactive call.
# Legend:
# Assay in all cases: log2 fold change, soluble protein after heating vs DMSO (PISA); higher = thermal stabilisation; K562 lysate, 10 uM; active = over 0.2 and 3.5 SD of the protein, either way, in both replicates (recomputed)
# erlotinib = compound: C#Cc1cccc(Nc2ncnc3cc(OCCOC)c(OCCOC)cc23)c1 [erlotinib]
# How it was run: (§1)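 The values are log-two fold changes in thermal stability compared with solvent controls and come from duplicates. They were obtained by TMTpro 16plex LC-MS/MS, with channel sums equalised, on the supernatant after 21,000xg for 90 min. That supernatant came from crude K562 extract at 1 mg/mL protein treated with 10 μM compound for 30 min, heated for 3 min across 48°C-58°C, pooled and brought to 0.5% NP-40 at 4°C.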
# [1] = compound: C/C(=N\NC(=O)C1=CC(=CC=C1)S(=O)(=O)N2CCOCC2)/C3=C(C=CC(=C3)Cl)O
# How it was run: as §1
# [2] = compound: C1=CC(=CC=C1C2=NC3=C(N2)C=C(C=C3)C(=O)N)OC4=CC=C(C=C4)Cl
# How it was run: as §1
# [3] = compound: C1=CC2=C(C=CC(=C2)/C=C\3/C(=O)NC(=NCC4=CC=CS4)S3)N=C1
# How it was run: as §1
# [4] = compound: C1=CC2=NC=CN=C2C=C1/C=C/3\C(=O)NC(=O)S3
# How it was run: as §1
# [5] = compound: C1=CC=C(C=C1)C2=NC(=C(N2)C3=CC=NC=C3)C4=CC(=C(C=C4)Cl)O
# How it was run: as §1
# [6] = compound: C1=CC=C2C(=C1)C3=NNC4=CC=CC(=C43)C2=O
# How it was run: as §1
# [7] = compound: C1CCN(C1)C(=O)NC2=CC=CC(=C2)NC3=NC=C(C(=N3)NCCC4=CN=CN4)Br
# How it was run: as §1
# [8] = compound: C1CN(CCC1(CC2=CC=C(C=C2)Cl)N)C3=NC=NC4=C3C=CN4
# How it was run: as §1
# IRAK-1-4 Inhibitor I = compound: C1COCCN1CCN2C3=CC=CC=C3N=C2NC(=O)C4=CC(=CC=C4)[N+](=O)[O-] [IRAK-1-4 Inhibitor I]
# How it was run: as §1
# ibrutinib = compound: C=CC(=O)N1CCC[C@@H](n2nc(-c3ccc(Oc4ccccc4)cc3)c3c(N)ncnc32)C1 [ibrutinib]
# How it was run: as §1
# [9] = compound: CC(=O)c1cnc2ccc(-c3cc(Cl)c(O)c(Cl)c3)nc2c1N[C@H]1CC[C@H](CN(C)C)CC1
# How it was run: as §1
# ralimetinib = compound: CC(C)(C)Cn1c(N)nc2ccc(-c3[nH]c(C(C)(C)C)nc3-c3ccc(F)cc3)nc21 [ralimetinib]
# How it was run: as §1
# [10] = compound: CC(C)(O)CC(=O)NCCn1ccc2ncnc(Nc3ccc(Oc4cccc(C(F)(F)F)c4)c(Cl)c3)c21
# How it was run: as §1
# [11] = compound: CC(C)C1=C2N=C(C=C(N2N=C1)NCC3=CC=CC=C3)NCCCCCCN
# How it was run: as §1
# [12] = compound: CC1=C(C(CC(=O)N1)C2=CC=C(C=C2)C(F)(F)F)C(=O)NC3=C(C=C4C(=C3)C=NN4)F
# How it was run: as §1
# [13] = compound: CC1=C(C2=C(C=C1)C(=O)C3=CC=CC=C3N2CCCN)C
# How it was run: as §1
# [14] = compound: CC1=C(C=C(C=C1)NC(=O)C2=CC(=CC=C2)C(C)(C)C#N)NC3=CC4=C(C=C3)N=CN(C4=O)C
# How it was run: as §1
# [15] = compound: CC1=C(C=C(C=C1)NC(=O)C2=CC(=CC=C2)N(C)C)NC(=O)C3=CC=C(C=C3)O
# How it was run: as §1
# [16] = compound: CC1=CC=C(C=C1)SC2=C3C=C(SC3=CN=C2)C(=O)N
# How it was run: as §1
# Sequence of UniProt Q86XZ4 (Q86XZ4 whole entry, looked up): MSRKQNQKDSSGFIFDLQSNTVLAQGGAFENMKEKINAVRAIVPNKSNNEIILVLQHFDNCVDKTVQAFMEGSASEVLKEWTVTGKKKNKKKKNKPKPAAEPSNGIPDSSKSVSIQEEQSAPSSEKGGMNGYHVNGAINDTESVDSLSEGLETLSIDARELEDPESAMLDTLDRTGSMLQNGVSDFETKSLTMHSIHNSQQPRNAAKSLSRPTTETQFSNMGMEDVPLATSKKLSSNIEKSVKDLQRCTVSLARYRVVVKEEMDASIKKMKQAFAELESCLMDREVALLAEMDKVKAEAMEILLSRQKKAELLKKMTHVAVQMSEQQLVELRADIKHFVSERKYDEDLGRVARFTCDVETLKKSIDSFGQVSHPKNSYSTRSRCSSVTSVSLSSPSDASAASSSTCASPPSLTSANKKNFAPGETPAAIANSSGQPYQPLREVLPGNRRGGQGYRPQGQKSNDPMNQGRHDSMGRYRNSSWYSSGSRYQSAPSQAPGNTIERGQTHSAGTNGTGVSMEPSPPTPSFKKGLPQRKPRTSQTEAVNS
# Sequence of UniProt P50225 (P50225 whole entry, looked up): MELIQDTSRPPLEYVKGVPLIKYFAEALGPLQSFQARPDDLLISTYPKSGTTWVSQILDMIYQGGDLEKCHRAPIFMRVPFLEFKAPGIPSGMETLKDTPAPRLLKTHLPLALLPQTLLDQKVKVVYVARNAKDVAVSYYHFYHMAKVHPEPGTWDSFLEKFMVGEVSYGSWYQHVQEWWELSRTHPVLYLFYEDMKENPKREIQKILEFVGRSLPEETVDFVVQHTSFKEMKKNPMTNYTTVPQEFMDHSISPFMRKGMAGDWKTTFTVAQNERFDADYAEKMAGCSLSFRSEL
# Sequence of UniProt Q9NRP7 (Q9NRP7 whole entry, looked up): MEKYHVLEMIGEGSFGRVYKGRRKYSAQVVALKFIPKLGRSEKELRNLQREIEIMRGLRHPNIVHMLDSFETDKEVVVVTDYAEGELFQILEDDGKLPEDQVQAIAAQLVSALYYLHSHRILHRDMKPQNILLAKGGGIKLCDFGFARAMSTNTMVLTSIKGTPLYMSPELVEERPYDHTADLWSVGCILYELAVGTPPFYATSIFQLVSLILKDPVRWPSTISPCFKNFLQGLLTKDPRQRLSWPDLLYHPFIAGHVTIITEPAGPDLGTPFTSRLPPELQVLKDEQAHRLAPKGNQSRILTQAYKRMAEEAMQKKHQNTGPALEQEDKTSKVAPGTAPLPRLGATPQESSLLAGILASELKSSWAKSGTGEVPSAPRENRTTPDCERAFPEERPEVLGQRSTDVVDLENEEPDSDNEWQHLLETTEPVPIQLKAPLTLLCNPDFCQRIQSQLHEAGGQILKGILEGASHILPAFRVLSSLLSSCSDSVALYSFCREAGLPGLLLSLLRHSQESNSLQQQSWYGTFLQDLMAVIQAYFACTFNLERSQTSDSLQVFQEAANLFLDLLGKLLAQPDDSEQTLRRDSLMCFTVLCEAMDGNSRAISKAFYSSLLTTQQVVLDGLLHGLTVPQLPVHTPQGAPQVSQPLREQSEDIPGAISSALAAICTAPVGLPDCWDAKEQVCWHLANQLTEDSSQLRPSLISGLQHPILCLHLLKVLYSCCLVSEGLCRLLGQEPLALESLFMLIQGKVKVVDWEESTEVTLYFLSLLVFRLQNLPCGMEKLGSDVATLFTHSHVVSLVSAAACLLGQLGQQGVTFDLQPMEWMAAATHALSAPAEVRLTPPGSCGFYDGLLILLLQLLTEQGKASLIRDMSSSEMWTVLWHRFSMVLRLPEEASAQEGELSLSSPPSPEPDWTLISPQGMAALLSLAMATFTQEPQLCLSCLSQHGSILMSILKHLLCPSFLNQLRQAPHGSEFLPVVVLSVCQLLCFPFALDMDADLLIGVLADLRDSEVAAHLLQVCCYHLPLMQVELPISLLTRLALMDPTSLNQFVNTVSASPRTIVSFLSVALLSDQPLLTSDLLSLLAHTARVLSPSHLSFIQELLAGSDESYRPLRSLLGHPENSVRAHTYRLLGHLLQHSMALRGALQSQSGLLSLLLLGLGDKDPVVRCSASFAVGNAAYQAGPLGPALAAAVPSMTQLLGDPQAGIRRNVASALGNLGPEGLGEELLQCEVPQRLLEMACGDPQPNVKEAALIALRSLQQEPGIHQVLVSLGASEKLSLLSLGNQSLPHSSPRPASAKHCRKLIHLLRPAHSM
# Sequence of UniProt P08047 (P08047 whole entry, looked up): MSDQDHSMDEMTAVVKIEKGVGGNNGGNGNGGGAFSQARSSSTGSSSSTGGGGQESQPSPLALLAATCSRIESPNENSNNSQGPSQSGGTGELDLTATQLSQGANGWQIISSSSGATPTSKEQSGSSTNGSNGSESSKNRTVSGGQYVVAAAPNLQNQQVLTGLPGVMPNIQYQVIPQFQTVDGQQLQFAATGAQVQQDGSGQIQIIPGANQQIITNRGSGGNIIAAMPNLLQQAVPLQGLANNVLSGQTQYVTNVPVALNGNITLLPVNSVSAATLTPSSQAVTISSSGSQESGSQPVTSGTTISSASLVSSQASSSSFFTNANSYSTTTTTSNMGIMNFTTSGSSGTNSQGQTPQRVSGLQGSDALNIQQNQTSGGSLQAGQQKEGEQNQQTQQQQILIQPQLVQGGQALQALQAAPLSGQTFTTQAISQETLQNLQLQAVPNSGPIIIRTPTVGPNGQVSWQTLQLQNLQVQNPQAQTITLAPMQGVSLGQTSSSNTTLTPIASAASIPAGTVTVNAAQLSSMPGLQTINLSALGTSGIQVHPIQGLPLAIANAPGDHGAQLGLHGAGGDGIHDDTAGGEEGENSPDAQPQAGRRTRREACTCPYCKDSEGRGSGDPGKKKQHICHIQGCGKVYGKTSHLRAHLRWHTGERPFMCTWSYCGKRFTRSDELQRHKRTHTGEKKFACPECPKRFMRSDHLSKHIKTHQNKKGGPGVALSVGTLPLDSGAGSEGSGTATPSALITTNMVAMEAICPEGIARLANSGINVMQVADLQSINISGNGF
# Sequence of UniProt Q9P289 (Q9P289 whole entry, looked up): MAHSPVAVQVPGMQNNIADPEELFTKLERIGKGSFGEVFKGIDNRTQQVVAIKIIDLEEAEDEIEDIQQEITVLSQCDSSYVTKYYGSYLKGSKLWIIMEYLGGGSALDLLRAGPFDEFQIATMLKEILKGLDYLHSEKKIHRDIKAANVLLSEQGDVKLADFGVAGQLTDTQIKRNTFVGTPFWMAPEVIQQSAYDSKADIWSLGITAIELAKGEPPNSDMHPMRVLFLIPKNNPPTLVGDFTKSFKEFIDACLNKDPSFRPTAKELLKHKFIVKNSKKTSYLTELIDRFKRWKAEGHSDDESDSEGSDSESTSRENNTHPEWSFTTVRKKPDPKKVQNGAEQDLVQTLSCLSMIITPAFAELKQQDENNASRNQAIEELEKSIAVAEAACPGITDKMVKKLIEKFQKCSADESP
# Sequence of UniProt Q8NHG7 (Q8NHG7 whole entry, looked up): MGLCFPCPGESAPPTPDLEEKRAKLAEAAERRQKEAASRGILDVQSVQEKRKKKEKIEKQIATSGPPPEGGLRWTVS
# Sequence of UniProt Q96BD8 (Q96BD8 whole entry, looked up): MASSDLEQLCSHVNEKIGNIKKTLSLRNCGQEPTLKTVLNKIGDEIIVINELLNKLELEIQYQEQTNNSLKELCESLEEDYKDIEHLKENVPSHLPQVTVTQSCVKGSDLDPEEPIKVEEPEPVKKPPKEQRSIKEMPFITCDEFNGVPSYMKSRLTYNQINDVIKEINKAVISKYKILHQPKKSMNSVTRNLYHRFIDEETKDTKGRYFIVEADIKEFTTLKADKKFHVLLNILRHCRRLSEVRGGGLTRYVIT
# Sequence of UniProt Q16563 (Q16563 whole entry, looked up): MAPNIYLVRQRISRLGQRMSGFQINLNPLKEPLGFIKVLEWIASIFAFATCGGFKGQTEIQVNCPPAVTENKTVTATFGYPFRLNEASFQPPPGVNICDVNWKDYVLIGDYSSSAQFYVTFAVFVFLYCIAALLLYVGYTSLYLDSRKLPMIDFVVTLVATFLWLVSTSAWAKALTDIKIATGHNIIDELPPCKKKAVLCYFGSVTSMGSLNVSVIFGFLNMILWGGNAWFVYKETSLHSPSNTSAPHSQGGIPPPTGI
# Sequence of UniProt Q96EX1 (Q96EX1 whole entry, looked up): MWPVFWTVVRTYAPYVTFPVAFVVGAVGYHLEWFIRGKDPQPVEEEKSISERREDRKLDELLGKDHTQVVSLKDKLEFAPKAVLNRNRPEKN
# Sequence of UniProt Q9H2H9 (Q9H2H9 whole entry, looked up): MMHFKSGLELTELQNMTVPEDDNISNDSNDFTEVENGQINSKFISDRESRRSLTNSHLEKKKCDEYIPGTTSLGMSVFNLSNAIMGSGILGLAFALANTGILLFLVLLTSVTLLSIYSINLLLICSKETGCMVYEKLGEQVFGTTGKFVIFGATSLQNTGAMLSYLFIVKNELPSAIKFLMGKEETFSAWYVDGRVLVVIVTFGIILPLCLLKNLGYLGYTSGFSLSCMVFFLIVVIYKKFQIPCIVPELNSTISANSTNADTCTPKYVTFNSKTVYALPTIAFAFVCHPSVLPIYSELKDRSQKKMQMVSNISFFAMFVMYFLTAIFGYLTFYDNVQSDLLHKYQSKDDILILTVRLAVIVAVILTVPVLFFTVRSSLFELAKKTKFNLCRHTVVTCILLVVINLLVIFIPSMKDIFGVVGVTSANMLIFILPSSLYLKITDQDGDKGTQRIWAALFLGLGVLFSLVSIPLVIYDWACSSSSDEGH
# Sequence of UniProt Q96DI7 (Q96DI7 whole entry, looked up): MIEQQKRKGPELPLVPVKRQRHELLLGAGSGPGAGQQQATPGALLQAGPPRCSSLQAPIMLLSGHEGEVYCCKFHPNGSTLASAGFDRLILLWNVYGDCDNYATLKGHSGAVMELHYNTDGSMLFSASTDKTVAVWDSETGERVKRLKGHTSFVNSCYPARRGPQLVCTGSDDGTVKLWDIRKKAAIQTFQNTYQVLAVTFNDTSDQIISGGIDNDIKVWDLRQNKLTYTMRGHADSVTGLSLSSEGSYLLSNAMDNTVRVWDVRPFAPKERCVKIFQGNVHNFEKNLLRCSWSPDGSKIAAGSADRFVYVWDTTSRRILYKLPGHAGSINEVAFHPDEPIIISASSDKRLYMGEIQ
Target,log2 fold change (erlotinib),log2 fold change [1],log2 fold change [2],log2 fold change [3],log2 fold change [4],log2 fold change [5],log2 fold change [6],log2 fold change [7],log2 fold change [8],log2 fold change (IRAK-1-4 Inhibitor I),log2 fold change (ibrutinib),log2 fold change [9],log2 fold change (ralimetinib),log2 fold change [10],log2 fold change [11],log2 fold change [12],log2 fold change [13],log2 fold change [14],log2 fold change [15],log2 fold change [16]
SLC38A1 (UniProt Q9H2H9),-0.01,-0.029,0.056,0.007,0.01,0.039,-0.061,-0.027,0.026,0.053,0.001,-0.053,-0.021,-0.041,0.037,-0.001,-0.039,0.027,0.018,-0.01
SKA1 (UniProt Q96BD8),-0.029,-0.015,0.029,0.072,-0.062,0.065,-0.06,0.02,-0.094,0.013,0.002,0.033,-0.023,-0.017,0.044,0.014,0.066,-0.017,0.033,0.007
SMAP2 (UniProt Q8WU79),-0.009,-0.018,0.073,0,0.023,-0.2,0.015,0.037,0.023,0.044,-0.008,-0.008,-0.015,-0.01,0.024,0.034,0.019,-0.286 (active),-0.015,0.002
STK36 (UniProt Q9NRP7),0.114,-0.06,0.251,-0.199,-0.169,-0.075,-0.241,-0.049,0.185,0.205,0.019,-0.182,-0.087,-0.416,0.071,-0.058,-0.176,0.408,-0.004,-0.097
SMARCA4 (UniProt P51532),-0.01,-0.018,-0.021,0.011,-0.001,-0.003,-0.017,-0.003,-0.024,-0.025,0.021,-0.007,0.035,0.018,-0.009,-0.003,-0.032,-0.026,0.028,0.012
STK26 (UniProt Q9P289),0.008,-0.007,-0.005,-0.009,0.002,-0.002,0.06,0.03,-0.011,-0.018,-0.043,0.113,-0.018,0.004,-0.015,-0.021,0.006,-0.028,0.035,-0.025
SYPL1 (UniProt Q16563),0.026,-0.017,-0.014,0.016,0.04,0.025,0.002,0.014,0.002,0.032,0.015,0.004,0.018,-0.058,0,-0.025,-0.018,0.007,0.006,-0.005
SMIM12 (UniProt Q96EX1),0.048,-0.105,-0.024,-0.042,-0.026,0.024,-0.009,0.075,0.008,-0.009,0.04,0.013,0.021,-0.049,-0.024,-0.008,-0.002,0.038,-0.064,-0.011
SP1 (UniProt P08047),-0.012,-0.04,0.053,0.093,-0.047,0.007,0.04,0.004,0.013,0.034,0.04,0.017,-0.018,-0.049,-0.103,-0.013,0.061,0.22,0.017,-0.027
SYNE2 isoform 2 (UniProt Q8WXH0),-0.09,-0.069,-0.023,-0.156,-0.04,-0.015,-0.146,-0.064,0.037,0.127,0,-0.003,0.018,-0.076,-0.106,-0.153,-0.047,0.04,-0.005,0.006
SMG1 (UniProt Q96Q15),-0.004,-0.031,-0.046,0.009,0.029,-0.022,-0.072,-0.036,0.024,-0.008,0.041,0.017,0.044,-0.019,-0.003,0.005,0.027,0.023,0.017,0.007
SPATS2 (UniProt Q86XZ4),-0.012,-0.127,-0.042,0.028,-0.007,0.017,-0.081,0.063,0.043,-0.066,-0.06,-0.069,-0.018,0.03,0.111,0.077,-0.061,-0.007,-0.046,-0.001
SNRNP40 (UniProt Q96DI7),0.025,0.046,-0.03,-0.031,-0.031,0.009,0.011,0.02,-0.004,0.01,-0.008,0.026,-0.03,-0.047,-0.02,0.042,0.332 (active),0.02,0.069,0.029
SHKBP1 (UniProt Q8TBC3),-0.005,-0.064,0.058,0.004,0.011,0.01,-0.018,0.076,0.189,0.022,0.064,-0.02,0.063,0.006,0.067,-0.005,-0.051,0.038,0.052,0.004
SULT1A1 (UniProt P50225),-0.045,0.08,-0.014,0.069,0.048,-0.011,-0.061,-0.026,0.018,-0.04,0.02,-0.027,0.028,-0.03,0.03,-0.009,-0.06,0.022,0.047,0.006
SVIP (UniProt Q8NHG7),0.037,0.013,-0.004,-0.007,0.001,0.041,-0.012,0.107,0.057,0.001,0.088,-0.031,0.01,-0.062,-0.017,-0.029,-0.014,0.075,0.017,-0.019
